Screening data as filed in PubChem BioAssay.
SMN2 splice enh: qHTS Assay for Enhancers of SMN2 Splice Variant Expression; HEK293 SMN2-luciferase splicing reporter, luminescence, 30-36 h; Potency, µM (series often up to 46.1 µM), for the others: at the highest dose activity change, positive = activation, usual class: activators; 210,000 tested, 2.8% active; further: % of control where 0% means no effect; nearly all actives have a fitted effect of over 55% in size
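qHTS luciferase splicing reporter: luminescence rises when SMN2 exon 7 is included in transfected HEK293 cells. Compound exposure lasted 30-36 h at 37C, with 4.5 mM final sodium butyrate as control, followed by a ONE-Glo read.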
FLuc counter: qHTS profiling assay for firefly luciferase inhibitor/activator using purifed enzyme and Km concentrations of substrates (counterscreen for miR-21 project). 360,000 tested, 6.9% active. purified FLuc, Km substrates, luminescence inhibition. Luciferin 4-monooxygenase (Photinus pyralis), P08659. Potency, µM (top dose mostly 57.5 µM), without a hit: at the highest dose activity change, negative = inhibition, most hits filed as inhibitors. AID 588342, 2011;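 further: plate controls were vehicle for no effect and reference inhibitor for full effect; nearly all actives have a fitted effect of over 55% in size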
Target sequence (P08659 whole entry, looked up): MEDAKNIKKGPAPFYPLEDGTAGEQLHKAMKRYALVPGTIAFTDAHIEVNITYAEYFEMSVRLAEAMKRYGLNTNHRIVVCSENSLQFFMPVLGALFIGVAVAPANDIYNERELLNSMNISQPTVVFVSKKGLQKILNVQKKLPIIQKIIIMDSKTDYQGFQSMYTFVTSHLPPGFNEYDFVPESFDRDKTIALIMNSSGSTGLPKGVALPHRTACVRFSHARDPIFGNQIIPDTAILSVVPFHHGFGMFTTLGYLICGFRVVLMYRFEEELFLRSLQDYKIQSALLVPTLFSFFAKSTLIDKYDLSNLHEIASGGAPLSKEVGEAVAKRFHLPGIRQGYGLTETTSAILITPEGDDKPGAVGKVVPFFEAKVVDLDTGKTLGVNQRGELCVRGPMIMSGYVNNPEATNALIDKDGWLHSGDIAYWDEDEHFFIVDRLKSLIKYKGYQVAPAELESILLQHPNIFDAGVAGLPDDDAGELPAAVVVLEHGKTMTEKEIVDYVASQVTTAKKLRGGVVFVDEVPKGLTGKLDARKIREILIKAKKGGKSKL
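Purified P. pyralis luciferase (10nM final) with 10uM D-luciferin and 10uM ATP (Km levels) in 50mM Tris acetate pH 7.5, 10mM Mg acetate, 0.01% Tween-20, 0.05% BSA; qHTS 6-point titration, ~60 µM downward; luminescence read.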
p53 reactivation: qHTS assay for re-activators of p53 using a Luc reporter. H1299 p53-A138V BP100-luciferase reporter, luminescence, 24 h. Potency, µM (series often up to 92.2 µM), inactives show at the top dose activity change, positive = activation, actives largely listed as activators. 320,000 tested, 0.063% active. AID 504706, 2011; further: % of control where 0% means no effect; nearly all actives have a fitted effect of over 45% in size
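p53-null H1299 cells stably carrying temperature-sensitive p53-A138V and a BP100-luciferase reporter were pinned with compounds (4-point, 1:5 series) and held 24 hrs at 37 deg C. Luminescence was read 10 min after detection reagent.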
ELG1 genotoxic: qHTS screen for small molecules that induce genotoxicity in human embryonic kidney (HEK293T) cells expressing luciferase-tagged ELG1. HEK293T ELG1-luciferase reporter, luminescence, 16 h. Potency, µM (titrated, usually from 46 µM), inactives show at the highest dose activity change, positive = activation, most hits filed as activators. 330,000 tested, 1.3% active; further: % of control where 0% means no effect; nearly all actives have a fitted effect of over 60% in size
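Quantitative HTS format in 1536-well plates. HEK293T ELG1-luciferase reporter cells receive test compound and are incubated 16 hr at 37 °C, 5% CO2; ONE-Glo added, 30 min room temperature, then luminescence read.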
Rab9 prom act: qHTS Assay for Rab9 Promoter Activators. AID 485297, 2010. Potency, µM (titrated, usually from 9.22 µM), for the others: at the highest dose activation, negative = inhibition, hits mostly activators. 320,000 tested, 2.8% active. Huh7 Rab9 promoter-luciferase reporter, luminescence, 24 h; further: % of control where 0% means no effect; nearly all actives have a fitted effect of over 60% in size
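Quantitative HTS format; Huh7 Rab9-luciferase reporter cells (1500/well) receive compound 2 h post-plating, incubate 24 h at 37 °C, then get luciferase reagent for 10 min before luminescence reading.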
NPC1 promoter act: qHTS Assay for NPC1 Promoter Activators; Huh7 NPC1 promoter luciferase reporter, 24 h; Potency, µM (highest dose often 9.22 µM), inactives show at the highest dose activation, actives largely listed as activators; 320,000 tested, 2.4% active; AID 485313, 2010; further: % of control where 0% means no effect; nearly all actives have a fitted effect of over 60% in size
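Huh7 reporter cells (NPC1 promoter driving luciferase) are dosed with compound for 24 h at 37 °C, 5% CO2; luciferase detection reagent is then added and luminescence measured after 10 min at ambient temperature.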
* marks the source's active call; other numbers are inactive results; ? = inconclusive; · = not tested or not shown; [ ] = remark or other dose. Compounds with a hit are over-represented: about 7.3% of the library has one in this group of screens. The call rests on the fitted dose curve; in most records, active means well fitted curve in the direction sought with a large enough effect; inconclusive means small, poorly fitted or top-dose-only effect, or another doubt; inactive means no such curve, though single readings can be large; an effect the other way counts as inactive or inconclusive. Potency means the concentration at half of the fitted maximal effect.

SMILES	SMN2 splice enh	FLuc counter	p53 reactivation	ELG1 genotoxic	Rab9 prom act	NPC1 promoter act
Cc1cc(/C=C2\C(=O)NN(c3ccccc3)C2=O)c(C)n1-c1ccccc1O	·	1.35µM*	12.3%	?	2.82µM*	2.82µM*
O=C(COC(=O)c1cccs1)Nc1nc(-c2ccccc2)cs1	·	-6.7%	6.4%	2.4%	20.1%	5.8%
Cc1cccc(Cn2c(SCc3ccc(C(=O)NCCc4ccccc4)cc3)nc3cccnc32)c1	·	-14.1%	·	·	·	·
CC(CCc1ccccc1)NC(=O)COC(=O)c1cccc2ccccc12 (stereo not drawn)	28.5%	-1.2%	1.9%	0.3%	1.9%	0.8%
O=C(N/N=C/c1ccc[nH]1)c1ccccc1O	·	9.53µM*	7.0%	?	?	22.7%
Cc1cc(NCc2ccccn2)n2ncc(-c3ccc(Cl)cc3)c2n1	·	10.7µM*	?	6.3%	?	?
CCOc1ccc(C(=O)NCC(=O)OCC(=O)Nc2cccc(S(=O)(=O)N3CCCC3)c2)cc1	·	4.26µM*	0.4%	5.2%	-2.1%	0.0%
Cc1ccc(NC(=O)c2cccnc2)cc1S(=O)(=O)N(C)C	5.5%	-13.7%	-1.2%	6.9%	14.9%	-4.2%
COc1ccc(/C=C/c2nnc(NC(=O)COc3ccc(C)cc3)s2)cc1	5.01µM*	-0.6%	4.2%	9.6%	3.5%	21.0%
CC(=O)c1cnc2cc(-c3cccc(Br)c3)nn2c1C	11.2µM*	?	18.4%	13.5%	2µM*	2.82µM*
OCC1OC(Oc2c[nH]c3ccccc23)C(O)C(O)C1O (stereo not drawn)	·	3.0%	1.0%	-10.9%	1.4%	8.4%
c1cncc(-c2nc3ccccc3s2)c1	·	21.3µM*	15.6%	?	?	?
CC(=O)Cn1cnc2c(sc3nc(C)cc(C)c32)c1=O	·	15.1µM*	12.6%	?	24.1%	26.7%
O=C(/C=C/c1ccc([N+](=O)[O-])cc1)c1ccco1	·	-7.2%	10.5%	-1.8%	4.2%	-10.0%
CCc1nc(NC(C)(C)C)c2cnn(-c3ccccc3)c2n1	·	19µM*	?	?	?	?
COc1ccc(C)cc1NC(=O)c1ccc2c(Cl)c3c(nc2c1)CCC3	-9.8%	1.69µM*	·	·	·	·
O=[N+]([O-])c1ccc(/C=C/c2ccc3ccccc3n2)cc1	2.24µM*	0.601µM*	?	-8.5%	0.562µM*	?
CC1CCN(c2nn3c(=O)c(C(=O)NCCc4ccccc4)cnc3s2)CC1	·	1.8%	·	·	·	·
Cc1ccc(NC(=O)c2cccnc2)cc1C	·	?	·	?	?	28.3%
O=C(O)c1ccccc1COc1ccccc1Cl	25.7%	15.1µM*	?	11.5%	0.0%	4.1%
CCOc1ccc(C(=O)Nn2cnnc2)cc1	-1.7%	-3.9%	-2.6%	0.5%	1.1%	12.2%
CCCS(=O)(=O)N1CCC(C(=O)NC2CCC(C)CC2)CC1 (stereo not drawn)	·	-16.4%	27.4%	?	3.98µM*	?
Cc1ccc(NC(=O)CCC(=O)N2Cc3ccccc3Oc3ncccc32)c(C)c1	·	-10.8%	·	·	·	·
Cc1cc(C)nc(N/N=C/c2sccc2C)n1	?	?	2.1%	12.9%	4.2%	9.5%
COc1cc(NC(=O)C2CCN(C(=O)c3sc4nc[nH]c(=O)c4c3C)CC2)cc(OC)c1OC	·	-1.4%	·	·	·	·
SMILES	SMN2 splice enh	FLuc counter	p53 reactivation	ELG1 genotoxic	Rab9 prom act	NPC1 promoter act
COc1cccc(Nc2ccccc2C(=O)O)c1	?	26.9µM*	8.0%	12.8%	12.7%	0.8%
O=C(O)c1cc(-c2ccc3c(c2)OCCO3)n[nH]1	·	10.7µM*	-0.8%	2.8%	-0.2%	-6.1%
O=C(CCc1nc2ccccc2[nH]1)Nc1ccccc1	28.3%	-1.1%	7.5%	5.2%	1.8%	1.8%
O=C(NCC(c1cccnc1)N1CCN(Cc2ccccc2)CC1)C(=O)Nc1cccc(F)c1 (stereo not drawn)	·	-10.6%	·	·	·	·
COc1ccccc1Cn1c(C2CC(=O)N(c3ccccc3OC)C2)nc2ccccc21 (stereo not drawn)	·	-2.2%	·	·	·	·
Cc1occc1C(=O)N/N=C/c1c[nH]c2ccccc12	4.6%	13.5µM*	8.9%	?	?	?
CCOc1ccc(CCNC(=O)c2nn(C)c3c2CSc2ccc(C)cc2-3)cc1OCC	·	-2.5%	·	·	·	·
O=C(Nc1ccc(NC(=O)c2cccs2)cn1)c1ccccc1	15.8µM*	5.36µM*	6.7%	?	1.12µM*	2.24µM*
CC1(C)CC(=O)C2=C(C1)N(c1ccc(F)cc1)C(=O)CC2c1ccsc1 (stereo not drawn)	-3.2%	0.8%	0.5%	1.5%	-1.0%	-1.9%
COc1ccc(-n2c(=O)c3sc4ccccc4c3n(Cc3ccccc3)c2=O)cc1	0.2%	2.8%	·	·	·	·
CCOc1ccc(CCNC(=O)c2ccc3c(c2)c(C)c(C)n3C)cc1	·	-13.1%	·	·	·	·
O=C1/C(=C/c2ccc(O)c(O)c2)Oc2cc(O)ccc21	·	15.1µM*	19.0%	14.6µM*	20.2%	?
O=C(NCc1ccco1)c1sc2ccccc2c1Cl	?	21.3µM*	?	?	?	26.4%
Cc1ccc(Nc2nc3nonc3[nH]c2=O)cc1	17.4%	15.1µM*	?	?	?	27.9%
C[C@H]1CCC(=O)N([C@H](COc2ccccc2)Cc2ccccc2)CC1	·	0.4%	11.8%	-2.9%	0.5%	-2.3%
O=C(Nc1ccc(NC(=O)c2ccco2)nc1)c1cccnc1	11.2µM*	10.7µM*	?	?	2µM*	2.24µM*
O=C(Nc1ccc2c(c1)OCCO2)c1cccc(Br)c1	·	1.07µM*	31.1%	2.59µM*	1.41µM*	1.26µM*
C=Cc1ccc(CN2C(=O)N(c3cccc(Cl)c3)S(=O)(=O)c3ccccc32)cc1	·	0.5%	·	·	·	·
O=C1c2ccccc2C(=O)N1Cc1cc(-c2ccccc2)no1	-76.9%	-12.2%	9.1%	-1.1%	-7.0%	0.3%
COc1cc(OC)cc(-c2nc3ccccc3c(=O)o2)c1	-13.2%	?	4.7%	-4.8%	-6.5%	-2.7%
Fc1ccc(C2=CC(c3ccc(F)cc3)n3c(nc4ccccc43)N2)cc1 (stereo not drawn)	·	10.7µM*	·	·	·	·
